Screen size: about 310,000 compounds; about 14,000 (4.5%) showed an effect of 50% or more. The effect is printed as a negative number. The entries come from a sample that favours strong results as a whole.
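Further: peak tail current of the secondary pulse compared with the same well before compound.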

Chain of human ether-à-go-go-related gene (hERG) potassium channel (Q12809 whole entry, looked up): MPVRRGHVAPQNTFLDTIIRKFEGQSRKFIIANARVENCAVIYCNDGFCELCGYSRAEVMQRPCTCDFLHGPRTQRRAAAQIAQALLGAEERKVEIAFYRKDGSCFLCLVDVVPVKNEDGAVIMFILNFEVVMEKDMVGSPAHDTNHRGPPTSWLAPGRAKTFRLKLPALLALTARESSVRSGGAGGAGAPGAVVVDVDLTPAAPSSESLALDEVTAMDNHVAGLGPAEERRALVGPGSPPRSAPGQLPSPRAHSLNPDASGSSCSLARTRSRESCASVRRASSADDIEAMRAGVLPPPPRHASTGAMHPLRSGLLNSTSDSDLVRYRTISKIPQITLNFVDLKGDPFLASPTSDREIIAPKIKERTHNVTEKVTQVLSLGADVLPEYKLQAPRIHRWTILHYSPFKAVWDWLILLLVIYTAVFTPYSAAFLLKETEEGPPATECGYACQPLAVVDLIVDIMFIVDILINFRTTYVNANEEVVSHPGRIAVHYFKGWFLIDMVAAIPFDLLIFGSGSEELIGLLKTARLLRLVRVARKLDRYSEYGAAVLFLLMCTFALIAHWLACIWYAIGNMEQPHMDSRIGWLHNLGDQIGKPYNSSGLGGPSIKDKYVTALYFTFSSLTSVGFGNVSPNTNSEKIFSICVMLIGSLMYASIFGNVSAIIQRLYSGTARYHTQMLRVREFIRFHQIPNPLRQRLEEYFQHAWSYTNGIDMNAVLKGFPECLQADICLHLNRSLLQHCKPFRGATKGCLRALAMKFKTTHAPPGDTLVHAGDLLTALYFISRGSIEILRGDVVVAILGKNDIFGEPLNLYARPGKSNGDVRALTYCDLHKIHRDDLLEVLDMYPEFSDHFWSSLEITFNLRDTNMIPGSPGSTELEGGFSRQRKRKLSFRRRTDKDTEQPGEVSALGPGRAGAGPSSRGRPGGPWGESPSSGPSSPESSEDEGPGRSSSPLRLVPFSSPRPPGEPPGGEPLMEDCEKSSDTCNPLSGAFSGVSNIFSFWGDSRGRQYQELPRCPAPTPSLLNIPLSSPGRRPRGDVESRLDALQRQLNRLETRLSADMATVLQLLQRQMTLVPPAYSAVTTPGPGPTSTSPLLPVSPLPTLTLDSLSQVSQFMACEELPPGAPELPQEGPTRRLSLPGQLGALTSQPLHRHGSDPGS

The assay addresses human ether-à-go-go-related gene (hERG) potassium channel (human, UniProt Q12809). The assay can be described thus: primary screen, population patch clamp on CHO cells stably expressing hERG; higher = less effect of the substance.
In the case of `CN(CC(=O)Nc1cccc(F)c1)CC(=O)Nc1cccc([N+](=O)[O-])c1`, the “hERG current change (%, negative = inhibition) at 10uM” value was -39.7%. For `Cc1c(C(=O)Nc2c(C)n(C)n(-c3ccccc3)c2=O)oc2ccc(Cl)cc12` the value was -51.3%; for `O=C(NCc1ccc(F)cc1)c1cccnc1C(=O)O`, 13.5%. For `Cc1ccc2c(c1)N(CCC(=O)N1CCC3(CC1)OCCO3)C(=O)CO2` the value was -16.8%. Then `Brc1ccc(-n2cccc2/C=N/n2cnnc2)cc1`, with -25.1%; and `Cn1c(N)c(C(=O)CSc2nc3ccccc3c(=O)n2CCCN2CCOCC2)c(=O)n(C)c1=O`, with 2.7%. Take `Cc1nn(-c2ccccc2)c(C)c1C(=O)OCC(=O)N1CCN(S(=O)(=O)c2ccccc2)CC1`: the “hERG current change (%, negative = inhibition) at 10uM” value was found to be -11%. Then `COc1ccc(/C=C/CN2CCCC(C(=O)c3ccc(OC)c(F)c3)C2)cc1` (centres unmarked), with -94.5%.

For `CC(C)(C)SCCNC(=O)c1ccc(CN2CCc3ccccc3C2)cc1`, the “hERG current change (%, negative = inhibition) at 10uM” value is on record as -35.1%. Regarding `c1ccc(NC2=Nc3cccc4cccc2c34)cc1`, the “hERG current change (%, negative = inhibition) at 10uM” value stood at 1.71%. Regarding `Cc1ccc(S(=O)(=O)N(C)CCCC(=O)NCc2ccc3c(c2)OCO3)cc1`, the “hERG current change (%, negative = inhibition) at 10uM” value is listed as -23.5%. With `Cl.OC(CN1CCNCC1)Cn1c2ccccc2c2ccccc21` (centres unmarked), the “hERG current change (%, negative = inhibition) at 10uM” value was determined as -6.23%. For `Cc1c(CCOC(=O)C23CC4(C)CC(C)(CC(C)(C4)C2)C3)sc[n+]1CC(=O)c1ccccc1.[Br-]` the value was -19.5%; for `COc1cccc(NCc2ccc([N+](=O)[O-])s2)c1`, -51%.

`CCc1ccccc1NC(=O)CN1CCN(CC(=O)NCc2ccc(Cl)cc2)CC1`: the “hERG current change (%, negative = inhibition) at 10uM” value is recorded as -46.6%. Then `O=C(/C=C/c1ccc2c(c1)OCO2)c1c(O)n(CCc2ccccc2)c(=O)[nH]c1=O`, with 1.79%; and `C[C@@H]1O[C@@H](Oc2c(-c3cc(O)c(O)c(O)c3)oc3cc(O)cc(O)c3c2=O)[C@H](O)[C@H](O)[C@H]1O`, with 4%.

For `Cc1c(CN2CCC(CO)(Cc3ccccc3)CC2)c2ccccc2n1C`, the “hERG current change (%, negative = inhibition) at 10uM” value is listed as -37.8%.

As for `O=C(CCCN1C(=O)CSc2ncccc21)N1CCN(Cc2ccccc2)CC1`, the “hERG current change (%, negative = inhibition) at 10uM” value was 6.42%. Then `CC(=O)Nc1ccc2c(c1)nc(CCN1CCN(C)CC1)n2C`, with -2.56%. For `COc1cc2c(cc1O)C[C@H]1c3c(cc(O)c(OC)c3-2)CCN1C` the value was -70.1%.

Consider `O=C(NC1CCCCC1)C(c1ccc(F)cc1)N(CCN1CCOCC1)C(=O)c1ccc(-c2ccccc2)[nH]1` (centres unmarked), for which the “hERG current change (%, negative = inhibition) at 10uM” value is given as 24.4%. Then `COc1ccc(-n2cc(CNCCc3nc(C)cc(C)n3)c(-c3ccccc3Cl)n2)cc1`, with -62.6%.

As to `O=C(c1ccc(Br)cc1)N1CCC2(CC1)NCCc1[nH]cnc12`, the “hERG current change (%, negative = inhibition) at 10uM” value is recorded as -65.8%.

On to `COc1ccc2c(c1)CCCN2C(N)=Nc1ccc(Cl)cc1`, for which the “hERG current change (%, negative = inhibition) at 10uM” value is -63.7%.

Regarding `COc1cccc(-c2cc(C(=O)NC3CCCC3)c3ccccc3n2)c1`, the “hERG current change (%, negative = inhibition) at 10uM” value is -36.8%. For `COc1ccccc1Nc1nc(N)nc(CSC(=S)N2CCCCC2)n1` the value was 0.598%. For `CC(C)c1csc(CN2CCC(CO)(Cc3cccc(F)c3)CC2)n1` the value was -17.3%; for `O=C(CN(C1CCCCC1)S(=O)(=O)c1ccc(F)cc1)NCc1ccncc1`, -41.9%; for `CCc1cccc(NC(=S)N(CCOC)C(C)c2ccco2)c1` (centres unmarked), -2.48%. Turning to `O=C(Nc1cccnc1)c1ccc(C(=O)Nc2cccnc2)cc1`, the “hERG current change (%, negative = inhibition) at 10uM” value is on record as 29.7%. As for `NC(=O)c1ccsc1NC(=O)COC(=O)c1ccc(Cl)c(N)c1`, the “hERG current change (%, negative = inhibition) at 10uM” value is recorded as -3.1%. Then `Cc1c(CCO)c(=O)n(-c2ccccc2)n1S(=O)(=O)c1ccc(F)cc1`, with 1.37%. For `CCCOc1ccc2oc(=O)c3c(c2c1)CCCN3C(=O)CN(C)Cc1ccccc1` the value was -29.7%; for `CCOc1ccccc1C(=O)Nc1ccc2nc(N3CCN(c4ncccn4)CC3)cc(C)c2c1`, -8.08%; for `CCCN(CCC)Cc1cc(=O)oc2cc3c(cc12)CCC3`, -9.37%. For `CC(=Nc1ccccc1)c1sc2ccccc2c1O` the value was -10.8%; for `Cc1nccnc1Sc1ccccc1`, 22.4%; for `O=C(COC(=O)C(Cc1ccccc1)NC(=O)c1ccc(Cl)cc1)c1ccc(Cl)cc1` (centres unmarked), -27.3%.

As to `COc1cccc(CNC(=O)CCC2CCCN(C3CCOCC3)C2)c1` (centres unmarked), the “hERG current change (%, negative = inhibition) at 10uM” value is -0.768%. For `CS(=O)(=O)Nc1ccc(C(=O)N2CCCCC2)cc1`, the “hERG current change (%, negative = inhibition) at 10uM” value is recorded as -3.35%.

As to `CSCC(=O)N1CCCC(C(=O)c2cc(F)ccc2F)C1` (centres unmarked), the “hERG current change (%, negative = inhibition) at 10uM” value worked out at -1.1%. For `CC(C)NCCCOc1ccc(C(C)(C)c2ccccc2)cc1.O=C(O)C(=O)O` the value was 7.21%; for `Cc1ccc(C(C)C)c(OCCCN2CCc3ccccc3C2)c1.Cl`, -70.1%. Turning to `CSc1cc(C)[nH]c(=O)n1`, the “hERG current change (%, negative = inhibition) at 10uM” value is listed as 7.05%. For `COc1ccc(C(=O)C[n+]2cccc(C)c2C)cc1[N+](=O)[O-].[Br-]` the value was -13.2%; for `COc1ccc(C2(C)NC(=O)N(CC(=O)Nc3ccc(C)cc3Br)C2=O)cc1OC` (centres unmarked), 1.02%. Then `N#Cc1ccccc1Cn1cc(C(=O)c2ccccc2F)c2ccccc21`, with 4.67%; and `Cc1cc(N2CCCC2)n2nc(C)nc2n1`, with -11.8%. Then `COc1ccc(CN2C(=O)c3ccccc3C(/C=N\OCc3ccc(C)cc3)C2=O)cc1` (centres unmarked), with 8.84%; and `Cc1cc(S(=O)(=O)Nc2ccc3c(c2)n(C)c(=O)n3C)ccc1F`, with -0.399%; and `Cc1ccc(NCc2nnc(SCC(=O)c3ccccc3)n2Cc2ccco2)c(C)c1`, with -7.53%.

With `CCOC(=O)c1cnc2c(ccc3ccccc32)c1NCCN(C)C`, the “hERG current change (%, negative = inhibition) at 10uM” value turned out to be -7.47%.

`Cc1nc2ccccc2c(=O)n1NC(=O)c1cncc(Br)c1`: the “hERG current change (%, negative = inhibition) at 10uM” value was 14.9%. For `CC1(C)CC(=O)c2ccc(OCc3ccc([N+](=O)[O-])cc3)cc2O1` the value was -57.7%; for `Cc1ccc(-c2cc(C(=O)N/N=C/C=C/c3ccccc3)n[nH]2)o1`, -7.76%; for `CC(=O)Nc1ccc(S(=O)(=O)N(C)S(=O)(=O)c2ccc(F)cc2)cc1`, -63.3%. Then `COc1ccc(CC2(CO)CCN(Cc3ccc4nsnc4c3)CC2)cc1`, with -58.9%; and `COc1cc2cc(CN(CCc3ccccc3C)C(=S)NCCCN3CCOCC3)c(=O)[nH]c2cc1OC`, with -38.4%; and `COc1cc2ccccc2cc1C(=O)Nc1cccnc1`, with -9.84%. Then `CC1=C(C(=O)OC(C)C)C(c2ccc(F)cc2)NC(=O)N1` (centres unmarked), with -5.4%; and `O=C(CN1C(=O)c2cccnc2Oc2ccc(Cl)cc21)NC1CCCCC1`, with -13.1%.

Turning to `COCCNC(=O)/C(C#N)=C/c1ccc(O)c([N+](=O)[O-])c1`, the “hERG current change (%, negative = inhibition) at 10uM” value was determined as 14.7%.

On to `O=C(Cn1ncc2c(=O)oc3ccccc3c21)N1CCC(N2CCCCC2)CC1`, for which the “hERG current change (%, negative = inhibition) at 10uM” value is -5%. For `O=C(CN1CCN(C(=O)c2ccccc2)CC1)Nc1ccc(Cl)cc1F` the value was -71%; for `Cc1c(C(=O)Nc2ccccc2)c2cc(O)ccc2n1Cc1ccccc1`, 4.2%; for `Cc1[nH]c(C)c(S(=O)(=O)N(C)Cc2ccccc2)c1C(=O)N1CCCC1`, 15.2%. In the case of `COc1ccc(N2CCN(CC(=O)c3c(C)n(C)c4ccc(OC)cc34)CC2)cc1`, the “hERG current change (%, negative = inhibition) at 10uM” value stood at -4.1%. As to `COc1ccc(C(=O)N(C)CCCC2CCCC2)cc1OC1CCN(C(C)=O)CC1`, the “hERG current change (%, negative = inhibition) at 10uM” value came out at -32.2%. For `COc1ccc(-n2nc(C(=O)NCC(=O)NC(C)C)c3ccccc3c2=O)c(OC)c1` the value was 11.3%; for `O=C(c1cccc(S(=O)(=O)N2CCOCC2)c1)N1CCN(S(=O)(=O)c2cccs2)CC1`, 5.04%.

`OCCC1CN(Cc2cccc(-c3ccco3)c2)CCN1Cc1ccsc1` (centres unmarked): the “hERG current change (%, negative = inhibition) at 10uM” value is reported as -71.6%. Regarding `O=C(CN1CCCCC1)Nc1ccccc1Cl`, the “hERG current change (%, negative = inhibition) at 10uM” value is reported as 21.1%. With `CCOc1cc(N2CCOCC2)c(OCC)cc1NC(=O)CN1C(=O)NC2(CCCCCCC2)C1=O`, the “hERG current change (%, negative = inhibition) at 10uM” value is listed as -63%. Consider `CC(C)NC(=O)CN1C(=O)NC(CCc2ccccc2)C1=O` (centres unmarked), for which the “hERG current change (%, negative = inhibition) at 10uM” value is reported as 5.75%. Then `CN(C)c1cc(-c2ccc(Br)cc2)oc(=O)c1Cl`, with 15.5%; and `O=C(OC1CCCCC1=O)c1ccc(S(=O)(=O)Nc2ccccc2)cc1` (centres unmarked), with 0.644%; and `CCN(CC)CCN(C(=O)CCS(=O)(=O)c1ccccc1)c1nc2cc3c(cc2s1)OCO3.Cl`, with -20.6%. Regarding `CCOC(=O)c1ccc(NC(=O)Nc2ccon2)cc1`, the “hERG current change (%, negative = inhibition) at 10uM” value is given as 6.02%. Then `COc1ccc(CN2CCSCC2)cc1C`, with 7.71%; and `Cc1ccc(CN2C3CCCC2CC(NC(=O)c2ccc(F)cc2)C3)cc1` (centres unmarked), with -74.1%; and `O=C(c1ccc(F)cc1)N1CCC2(CC1)NCCc1[nH]cnc12`, with 4.43%.

Take `Cc1ccc(S(=O)(=O)N(CC(=O)NN=C2CCN(C)CC2)c2ccc(C(C)C)cc2)cc1`: the “hERG current change (%, negative = inhibition) at 10uM” value is -21.3%. As for `O=[N+]([O-])c1ccc(NNS(=O)(=O)c2cc(Cl)ccc2Cl)nc1`, the “hERG current change (%, negative = inhibition) at 10uM” value is on record as -68.8%. As for `COc1ccc(-c2cc(-c3ccc(Br)cc3)nc3ncnn23)cc1OC`, the “hERG current change (%, negative = inhibition) at 10uM” value is reported as -34.4%. `CCOc1ccc(N2CC(C(=O)Oc3ccccc3)CC2=O)cc1` (centres unmarked): the “hERG current change (%, negative = inhibition) at 10uM” value amounted to -10.9%. In the case of `CC(=O)N1c2ccc(S(=O)(=O)NCC3CCC(C(=O)N4CCCCC4)CC3)cc2CC1C` (centres unmarked), the “hERG current change (%, negative = inhibition) at 10uM” value is reported as 12.2%. Then `O=C(CS(=O)(=O)c1ccc(F)cc1)Nc1nccs1`, with 9.06%. Regarding `Cn1c(=O)[nH]c(=O)c2c1nc(SCCN1CCCCC1)n2CCCc1ccccc1`, the “hERG current change (%, negative = inhibition) at 10uM” value is -69%. Then `N#CC1=C(N)OC2=C(C(=O)CCC2)[C@]12C(=O)N(CC(N)=O)c1ccccc12`, with 4.73%; and `CCC1CCc2sc(C(=O)NCC(c3ccc(OC)cc3)N3CCCC3)cc2C1` (centres unmarked), with -71%. Regarding `O=C(NC1CC2CCCC(C1)N2Cc1ccccc1)c1cccc(Cl)c1` (centres unmarked), the “hERG current change (%, negative = inhibition) at 10uM” value was -57.9%. As for `Cc1cc(C(=O)OCC(=O)c2ccc3c(c2)NC(=O)CO3)c2ccccc2n1`, the “hERG current change (%, negative = inhibition) at 10uM” value is on record as 18.8%. Then `O=C(Nc1cccc(F)c1)c1ccc(S(=O)(=O)NCC2CCCO2)cc1` (centres unmarked), with -12.2%; and `COc1ccc(C(=O)N/C(=C\c2cn(S(=O)(=O)N(C)C)c3ccccc23)C(=O)N2CCN(C)CC2)cc1`, with -50.8%.
